# “And” between values parts separate entries of the source, which are not always exact repeats. Equal values may be shown once. The source made the active and inactive calls. Unless noted, no stated cut-off is given here; in the data, active means inhibition above about 80%; inactive means the rest.
# Key:
# [1] = hESC survival regulators, cell-based (AID 493140; call rule not given here;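 further: cells exposed to compounds for four days before counting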); details: human embryonic stem cell survival screen; stronger effect = higher value
# [2] = sensitizers of A549 cells to miR-34 induction, primary screen, imaging, A549 dox-inducible miR-34, nuclei and caspase counts (AID 1347080;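 active means compounds whose cell count with miR-34 switched on is under 0.7 times the count with it off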); details: A549 miR-34 inducible, Hoechst nuclei count, 48 h
# [3] = survival rescue of mitochondrial mutant cells in low glucose, primary screen, MELAS cybrids, Rieske KO mouse fibroblasts, CellTiter-Glo (AID 1508586;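 active means mean z-score across replicates of 1.96 or higher in either the MELAS or the Rieske mutant cell line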;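 further: z relative to plate mean and SD of compound and empty wells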)
# [4] = LFS_MB_P medulloblastoma growth inhibition, cell-based, chromothripsis tumors, cisplatin or BGB combos (AID 1671449); details: LFS_MB_P medulloblastoma cells;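 further: cells exposed for 96 hours; 0% = vehicle DMSO and 100% = killing by high DMSO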
# [5] = HDN33 neuroblastoma growth inhibition, cell-based, chromothripsis tumors, cisplatin or BGB combos (AID 1671450); details: HDN33 neuroblastoma cells, stronger effect = higher value;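 further: cells exposed to compound for four days; 0% = vehicle DMSO and 100% = cell killing by high DMSO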
# [6] = ICB984 medulloblastoma cell growth inhibition, synergistic combos for chromothripsis tumors, cisplatin or BGB combos (AID 1671451; call rule not given here;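 further: cells exposed for 96 hours before readout; 0% = vehicle DMSO and 100% = killing by high DMSO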); details: ICB984 medulloblastoma cells, drug combinations, stronger effect = higher value
# [7] = LFS_MB_1R medulloblastoma cell growth inhibition, synergistic combos for chromothripsis tumors, cisplatin or BGB combos (AID 1671452); details: LFS_MB_1R medulloblastoma cells, stronger effect = higher value;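 further: cells exposed for 96 hours before readout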
# [8] = HTB85 osteosarcoma cell growth inhibition, synergistic combos for chromothripsis tumors, BGB or cisplatin IC20 combos (AID 1671453); details: HTB85 osteosarcoma cells, drug combinations, stronger effect = higher value;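 further: cells exposed for 96 hours before readout; 0% = vehicle DMSO and 100% = high DMSO killing control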
# [9] = CRL2098 osteosarcoma cell growth inhibition, synergistic combos for chromothripsis tumors, BGB or cisplatin IC20 combos (AID 1671454); details: CRL2098 osteosarcoma cells, drug combinations, stronger effect = higher value;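 further: cells exposed for 96 h before readout; 0% = vehicle DMSO and 100% = killing by high DMSO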
# [10] = HD-MB03 medulloblastoma cell growth inhibition, synergistic combos for chromothripsis tumors, BGB or cisplatin IC20 combos (AID 1671455; in the data active means inhibition above about 83%;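 further: 0% = vehicle DMSO and 100% = high DMSO as cytotoxic control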); details: HD-MB03 medulloblastoma cells, stronger effect = higher value
# [11] = UWB1.289 ovarian carcinoma cell growth inhibition, synergistic combos for chromothripsis tumors, BGB or cisplatin combos (AID 1671456); details: UWB1.289 ovarian carcinoma cells, stronger effect = higher value;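 further: cells exposed to compound for four days; 0% = vehicle DMSO and 100% = killing by high DMSO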
# [12] = LFS_MB_2R medulloblastoma cell growth inhibition, synergistic combos for chromothripsis tumors, cisplatin combos (AID 1671457); details: LFS_MB_2R medulloblastoma cells, stronger effect = higher value;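 further: cells exposed to compound for four days before readout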
# [13] = MDA-MB-436 breast carcinoma cell growth inhibition, synergistic combos for chromothripsis tumors, BGB or cisplatin combos (AID 1671458; call rule not given here;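 further: cells exposed for 96 hours; 0% = vehicle DMSO and 100% = killing by high DMSO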); details: MDA-MB-436 breast carcinoma growth inhibition, drug combinations, stronger effect = higher value
# [14] = UWB1.289_BRCA1 ovarian cancer growth, cell-based, BGB or cisplatin combinations (AID 1671459); details: UWB1.289 BRCA1 ovarian carcinoma, drug combinations, stronger effect = higher value
# [15] = human astrocyte viability loss, single and combined drugs, cytotoxicity control for chromothriptic childhood tumor combination screen, cell-based, BGB or cisplatin IC20 combos (AID 1671460); details: Human astrocytes, drug combinations, stronger effect = higher value;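 further: cells exposed to compounds for 96 hours before viability readout; 0% = vehicle and 100% = killing control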
# [16] = growth inhibition of BT084 medulloblastoma cells, cell-based, ICGC_MB145, cisplatin and BGB IC40 combos (AID 1671461); details: drug combinations, stronger effect = higher value;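 further: cells exposed to drugs for 96 hours; 0% = vehicle DMSO and 100% = high DMSO full killing control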
# [17] = growth inhibition of RCMB18 medulloblastoma cells, cell-based, cisplatin and BGB IC40 combos (AID 1671462); details: stronger effect = higher value;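 further: cells exposed to compound for four days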
# [18] = growth inhibition of CRL1545 osteosarcoma cells, cell-based, cisplatin and BGB IC20 combos (AID 1671464); details: stronger effect = higher value;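 further: cells exposed to compound for 96 hours before readout; 0% = vehicle DMSO and 100% = high DMSO killing control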
# [19] = stronger effect = lower value, cell number ratio, induced over uninduced
# [20] = measured here: relative caspase fold change +Dox/-Dox
# [21] = measured here: total cells with miR-34 induction, stronger effect = lower value
# [22] = measured here: total cells without miR-34 induction
# [23] = MELAS cybrid survival, CellTiter-Glo 48 h, stronger effect = higher value
# [24] = Rieske KO mouse fibroblast survival, CellTiter-Glo 72 h
# [25] = measured here: combination with BGB IC40, at 0.05 µM
# [26] = measured here: with BGB IC20 combination, at 0.5 µM
# [27] = measured here: with cisplatin IC20 combination, at 0.5 µM
# [28] = measured here: combination with cisplatin, at 0.5 µM
# [29] = measured here: combination with cisplatin, at 5 µM
smiles,measurement,setting,value
O=C1OC(CN2CCOCC2)CN1N=Cc1ccc([N+](=O)[O-])o1 (stereo unspecified),survival,[1],5.92 (inactive)
same,fold change,[2]; [19],0.85 (inactive)
same,fold change,[2]; [20],1.96
same,cell count,[2]; [21],8420
same,cell count,[2]; [22],9900
same,z-score,[3]; [23],-0.512 (inactive)
same,z-score,[3]; [24],-0.452
CC(Oc1cc(-c2cnn(C3CCNCC3)c2)cnc1N)c1c(Cl)ccc(F)c1Cl (stereo unspecified),fold change,[2]; [19],0.89 (inactive) and 0.888 (inactive)
same,fold change,[2]; [20],0.695 and 1.44
same,cell count,[2]; [21],6060 and 1510
same,cell count,[2]; [22],6810 and 1700
same,z-score,[3]; [23],-0.618 (inactive) and 0.388 (inactive)
same,z-score,[3]; [24],-0.613 and -1.18
same,inhibition,"[4]; at 0.5 µM, stronger effect = higher value",-14.5% (inactive)
same,inhibition,"[4]; measured here: combination with BGB IC20, at 0.005 µM",-15.8%
same,inhibition,"[4]; measured here: combination with BGB IC40, at 0.005 µM",-3.96%
same,inhibition,[4]; [25],-10.8%
same,inhibition,"[4]; measured here: combination with cisplatin, at 0.5 µM, stronger effect = higher value",-18.2%
same,inhibition,"[4]; measured here: combination with cisplatin, at 5 µM, stronger effect = higher value",-60.7%
same,inhibition,"[5]; BGB combo, at 5 µM",54.9%
same,inhibition,[5]; at 0.5 µM,3.71% (inactive)
same,inhibition,"[5]; cisplatin combo, at 5 µM",68.7%
same,inhibition,[5]; [26],-2.84%
same,inhibition,[5]; [27],14.2%
same,inhibition,"[5]; single agent, at 5 µM",74.1%
same,inhibition,"[6]; BGB IC20 combo, at 0.005 µM",9.17%
same,inhibition,"[6]; BGB IC40 combo, at 0.005 µM",-17.8%
same,inhibition,"[6]; BGB IC40 combo, at 0.05 µM",44.6%
same,inhibition,[6]; at 0.5 µM,-13.1% (inactive)
same,inhibition,"[6]; cisplatin combo, at 0.05 µM",42.6%
same,inhibition,"[6]; cisplatin combo, at 0.5 µM",-13.5%
same,inhibition,"[6]; cisplatin combo, at 5 µM",-41.4%
same,inhibition,"[6]; measured here: 5 uM single agent, at 5 µM",-10.6%
same,inhibition,[7]; at 0.5 µM,-9.48% (inactive)
same,inhibition,[7]; [25],5.36%
same,inhibition,[7]; [28],-34%
same,inhibition,[7]; [29],26.2%
same,inhibition,[8]; at 0.5 µM,2.72% (inactive)
same,inhibition,"[8]; measured here: with BGB IC20, at 0.5 µM",0.991%
same,inhibition,"[8]; measured here: with BGB IC20, at 5 µM",44.7%
same,inhibition,"[8]; measured here: with cisplatin IC20, at 0.5 µM",4.34%
same,inhibition,"[8]; measured here: with cisplatin IC20, at 5 µM",12.6%
same,inhibition,"[8]; single agent, at 5 µM",47.7%
same,inhibition,[9]; at 0.5 µM,-32.5% (inactive)
same,inhibition,"[9]; measured here: combination with BGB at IC20, at 0.5 µM",-20.2%
same,inhibition,"[9]; measured here: combination with cisplatin at IC20, at 0.5 µM",-64.1%
same,inhibition,[10]; at 0.5 µM,3.43% (inactive)
same,inhibition,"[10]; measured here: combo with BGB at IC20, at 0.5 µM",-2.99%
same,inhibition,"[10]; measured here: combo with cisplatin at IC20, at 0.5 µM",13.3%
same,inhibition,[11]; at 0.5 µM,11.5% (inactive)
same,inhibition,"[11]; measured here: inhibition with BGB combination, at 0.05 µM",17.9%
same,inhibition,"[11]; measured here: inhibition with cisplatin combination, at 0.05 µM",12.8%
same,inhibition,[12]; at 0.5 µM,-6.87% (inactive)
same,inhibition,[12]; [28],-10.6%
same,inhibition,[12]; [29],26.8%
same,inhibition,[13]; at 0.5 µM,2.15% (inactive)
same,inhibition,"[13]; measured here: BGB combination, at 0.5 µM",0.074%
same,inhibition,"[13]; measured here: BGB combination, at 5 µM",18.2%
same,inhibition,"[13]; measured here: cisplatin combination, at 0.5 µM",3.61%
same,inhibition,"[13]; measured here: cisplatin combination, at 5 µM",29.4%
same,inhibition,"[14]; BGB combination, concentration series, at 5 µM",53.7%
same,inhibition,[14]; at 0.5 µM,8.71% (inactive)
same,inhibition,"[14]; cisplatin combination, concentration series, at 5 µM",38.8%
same,inhibition,[15]; at 0.5 µM,-2.23% (inactive)
same,inhibition,"[15]; measured here: combo with BGB IC20, at 0.5 µM",-5.88%
same,inhibition,"[15]; measured here: combo with cisplatin IC20, at 0.5 µM",-4.28%
same,inhibition,[16]; at 0.5 µM,5.1% (inactive)
same,inhibition,"[16]; cisplatin combination, at 0.5 µM",-5.89%
same,inhibition,"[16]; cisplatin combination, at 5 µM",96.5%
same,inhibition,"[16]; measured here: BGB IC40 combination 0.05 uM, at 0.05 µM",-35.9%
same,inhibition,"[16]; single agent, at 5 µM",55.8%
same,inhibition,[17]; at 0.5 µM,16.2% (inactive)
same,inhibition,"[17]; cisplatin combo, at 5 µM",34.5%
same,inhibition,"[17]; measured here: BGB IC40 combination, at 0.05 µM",5.63%
same,inhibition,[17]; [28],33%
same,inhibition,"[17]; single agent, at 5 µM",51.6%
same,inhibition,[18]; at 0.5 µM,-10% (inactive)
same,inhibition,[18]; [26],-14.1%
same,inhibition,[18]; [27],-9.79%
same,inhibition,"[18]; single agent, at 0.05 µM",7.84%
same,inhibition,"[18]; single agent, at 5 µM",64%

# Source: PubChem BioAssay
